23 compounds from PubChem BioAssay AID434989 (The Scripps Research Institute Molecular Screening Center, 2010) can be followed below.

Out of some 330,000 compounds screened, about 1,400 (0.42%) were called active. The sample holds actives, similar compounds and a random draw of the others, so the mix is not that of the screen.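 How the source made its calls: active means inhibition above its plate's threshold, mean inhibition of all tested compounds on the plate plus 3 SD (cut at about 37% in these data); inactive means the rest.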

Sequence of Orexin/Hypocretin receptor type 1 (Homo sapiens) (O43613 whole entry, looked up): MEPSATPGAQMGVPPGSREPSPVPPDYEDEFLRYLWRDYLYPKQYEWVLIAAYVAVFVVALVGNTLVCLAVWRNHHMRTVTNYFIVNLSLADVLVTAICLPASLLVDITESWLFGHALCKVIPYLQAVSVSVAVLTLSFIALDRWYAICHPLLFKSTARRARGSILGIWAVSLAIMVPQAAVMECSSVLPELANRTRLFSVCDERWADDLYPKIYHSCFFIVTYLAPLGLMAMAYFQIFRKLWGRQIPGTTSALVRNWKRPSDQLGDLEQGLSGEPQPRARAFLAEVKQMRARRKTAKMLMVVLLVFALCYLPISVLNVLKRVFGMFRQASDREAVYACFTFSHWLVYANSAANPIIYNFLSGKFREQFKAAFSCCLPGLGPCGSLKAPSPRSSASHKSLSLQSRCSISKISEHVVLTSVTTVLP

This assay has as its target Orexin/Hypocretin receptor type 1 (Homo sapiens) (UniProt O43613). The assay can be described thus: OX1R (HCRTR1) antagonists, primary screen, fluorescence, CHO/OX1R cells, Fluo-8 calcium, orexin A (AID 434989).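 Further: 0% = orexin A challenge wells and 100% = SB-334867-A antagonist wells.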 The note with it: Fluo-8 calcium fluorescence, at 5 µM, active compounds read high.
Take `Cc1noc(C)c1NC(=O)Nc1ccc2c(c1)C(=O)N([C@H](C)CO)C[C@H](C)[C@@H](CN(C)C(=O)Nc1ccccc1)O2`: the inhibition was -4.54% (inactive).

For the compound `COc1cccc(C(=O)NC(=O)Nc2nc(C)cc(C(F)(F)F)n2)c1`, the inhibition was 43.9% (active). Regarding `CC(=O)Nc1ccc(S(=O)(=O)NCC(=O)OCC(=O)c2ccc[nH]2)cc1`, the inhibition is -2.13% (inactive).

On to `O=C(COC(=O)c1ccc([N+](=O)[O-])o1)NC12CC3CC(CC(C3)C1)C2`, for which the inhibition is -17.3% (inactive). For `CC(=O)Nc1ccc(/C=N/NC(=O)c2cccs2)cc1` the value was 18.2% (inactive); for `CCOC(=O)C1=CN(Cc2ccc(Br)cc2)S(=O)(=O)N(C)C1C` (stereo not drawn), -12.4% (inactive); for `O=C1CSc2ccc(C(=O)NCc3ccccn3)cc2N1`, 7.19% (inactive). For `COc1ccc(S(=O)(=O)N2CCCCCC2)cc1NC(=O)Cc1ccc(OC)c(OC)c1` the value was -23.5% (inactive); for `O=C(COC(=O)CN1C(=O)C2CCCCC2C1=O)Nc1ccc(F)c(F)c1F` (stereo not drawn), -8.95% (inactive).

As to `CN(C)S(=O)(=O)c1cccc(NC(=O)Cc2ccsc2)c1`, the inhibition is -7.6% (inactive).

With `COc1ccc(N2CCN(C(CNS(=O)(=O)c3ccc(C)cc3)c3ccccc3)CC2)cc1` (stereo not drawn), the inhibition is -26.8% (inactive).

In the case of `C=CC[C@@H](CC(=O)NCCO)C(=O)N[C@H](C)COC(=O)[C@@H](CC=C)CC(=O)OC(C)(C)C`, the inhibition was 1.19% (inactive). For `CCCCCCCCCCOC(=O)Cn1c(COc2ccc(C)cc2)[n+](C)c2ccccc21` the value was 51.1% (active); for `Oc1ccc(N=Nc2nccs2)c(O)c1`, -44.9% (inactive).

With `Cc1cc(-c2csc(N)n2)c(C)n1Cc1ccccc1`, the inhibition was -19.7% (inactive). Take `O=C(CN1C(=O)NC2(CCCCC2)C1=O)NCCc1c[nH]c2ccccc12`: the inhibition was -22.5% (inactive). The value for `C[C@H](CO)N1C[C@H](C)[C@@H](CN(C)Cc2ccc(-c3ccccc3)cc2)Oc2ccc(NC(=O)Cn3cnnn3)cc2C1=O` was -7.92% (inactive); that for `CC1O[C@H](OC2C(COC3OC(CO)C(O)[C@H](O)C3O)OC(OC3CC[C@]4(C)C(CC[C@@]5(C)[C@@H]4C=C[C@]46OC[C@@]7(CCC(C)(C)C[C@H]74)C(O)C[C@@]56C)C3(C)C)C(O)C2O)C(O)C(O)C1O` (stereo partly drawn) was -2.45% (inactive); that for `CC(=O)c1c(C)[nH]c(C(=O)COC(=O)c2cccc(S(=O)(=O)N(C)c3ccccc3)c2)c1C` was 63.5% (active). In the case of `O=C(Nc1ccc(C2CC2(Cl)Cl)cc1)c1cccc([N+](=O)[O-])c1` (stereo not drawn), the inhibition was 45.8% (active). For `CCN(CC)c1ccc(/C=N/NC(=O)CNC(=O)c2cccnc2)cc1` the value was -5.59% (inactive). For `CCC(=O)N1CCN(c2ccccc2NC(=O)COc2cccc(C)c2C)CC1` the value was -25.6% (inactive).

On to `O=c1c2ccccc2nc2n1C(CSCc1ccccc1)CS2` (stereo not drawn), for which the inhibition is -3.31% (inactive).
